Assay results as given in PubChem BioAssay AID434970 (Sanford-Burnham Center for Chemical Genomics, 2010).
Screen size: about 11,000 compounds; about 310 (2.8%) were called active. Rule as the data show it: active = activity change below about -85%; inactive = the rest. What follows is part of a selection rich in actives, with near analogues and random picks from the rest.

test system: intestinal alkaline phosphatase [Mus musculus]; experiment: mouse intestinal phosphatase enzyme activation – biochemical, luminescence, single concentration, confirmation (AID 434970); conditions: purified mouse IAP, CDP-Star luminescence, 30 min, at 10 µM; activation factor: measured here: IAP activation factor, stronger effect = higher value; activity change, negative = activation: stronger effect = lower value

Compound | activation factor | activity change, negative = activation
Clc1ccc2nc(C3CCN(Cc4nnnn4C4CCCCC4)CC3)[nH]c2c1 | 1.15 | -14.6% (inactive)
Cc1onc(-c2ccccc2)c1CNC(=O)Nc1cccc(Cl)c1 | 2.33 | -133% (active)
S=C(NCc1cccc(Cl)c1)NC1CCCCC1 | 1.14 | -14.3% (inactive)
COc1ccc2[nH]c3c(c2c1)CCN1C(=O)C(CC(=O)NCCCN(C)C)C[C@H](C(=O)N(C(C)C)C(C)C)[C@@]31C (stereo partly drawn) | 1.14 | -13.9% (inactive)
COC(=O)c1sccc1NC(=O)c1cc(OC)cc(OC)c1 | 0.928 | 7.2% (inactive)
CCCCSCCCNC(=O)Nc1ccc(C)c(C)c1 | 1.25 | -24.7% (inactive)
COCCn1c(Sc2ccccc2)nc2c1c(=O)[nH]c(=O)n2C | 1.07 | -6.95% (inactive)
CCCN(/C=N/c1sc2c(c1C#N)CCCCC2)CCC | 0.953 | 4.7% (inactive)
Cc1ccc(CNC(=O)/C(C#N)=C\c2ccc(N(C)C)cc2)cc1 | 0.817 | 18.4% (inactive)
COc1ccc(C2(CNC(=O)Cc3ccc(OC)c(OC)c3)CCOCC2)cc1 | 0.999 | 0.05% (inactive)
CC(=O)c1cccc(NC(=O)Nc2ccc(C(=O)N3CCOCC3)cc2)c1 | 1.06 | -6.35% (inactive)
COc1ccc(CCNC(=O)c2ccc(Cl)cc2)cc1 | 1.08 | -8.2% (inactive)
CC(C)Oc1ccc(/C=N/NC(=O)C(CSCc2ccccc2)NC(=O)c2ccc([N+](=O)[O-])cc2)cc1 (stereo not drawn) | 0.941 | 5.95% (inactive)
Cc1cccc(CN2CCC(CNC(=O)CCNC(=O)Cn3ccc4ccccc4c3=O)CC2)c1 | 0.974 | 2.6% (inactive)
CCC(C)NCCOCCOc1ccc(F)cc1 (stereo not drawn) | 1.03 | -3.25% (inactive)
COc1ccc(NC(=O)NC2CC3CCCC(C2)N3Cc2ccccc2)cc1 (stereo not drawn) | 2.71 | -171% (active)
C=CCN(C(=O)CNC(=O)c1ccco1)C(C(=O)NC1CCCCC1)c1ccc(F)cc1 (stereo not drawn) | 1.05 | -5.3% (inactive)
Cc1cc(C)cc(NC(=O)Cn2c(-c3ccccc3Cl)nc3ccccc32)c1 | 2.48 | -148% (active)
O=C1OCCN1C(=O)[C@H]1[C@H](c2ccccc2)C(c2cccc(Cl)c2)=NN1c1ccccc1 | 1.01 | -1.05% (inactive)
Cc1ccccc1-c1cc(C(=O)NCc2cccc(Br)c2)n(CC2CC(c3cccnc3)=NO2)n1 (stereo not drawn) | 1.56 | -55.5% (inactive)
COCCN(CC(=O)NCc1ccc2c(c1)OCO2)C(=O)CCC(=O)Nc1nccs1 | 0.99 | 1% (inactive)

Compound | activation factor | activity change, negative = activation
C#CCOCCOCCOCCNc1nc(N2CCN(C(=O)CCCCCCCCCCNC(=O)[C@H]([C@@H](C)CC)n3cc(CCCCN=C(N)N)nn3)CC2)nc(N2CCN(C(=O)CCCCCCCCCCNC(=O)[C@H](CCCCN)n3cc(C)nn3)CC2)n1 | 8.54 | -754% (active)
CCOn1c(=O)c(-c2ccc(Cl)cc2)[n+]([O-])c2ccccc21 | 0.944 | 5.65% (inactive)
O=C(Nc1ccccc1-c1ccccc1)NC1CC2CCCC(C1)N2Cc1ccc(F)cc1 (stereo not drawn) | 3.7 | -270% (active)
CCOC(=O)c1c(C)[nH]c(C(=O)CSc2nnc(CC(C)c3ccccc3)o2)c1C (stereo not drawn) | 0.943 | 5.7% (inactive)
O=C(Nc1ccccc1)Nc1nc(-c2ccc(F)c(F)c2)cs1 | 1.75 | -75.4% (inactive)
COc1cccc(OC)c1C(=O)Nc1cccc(C(C)=O)c1 | 0.983 | 1.65% (inactive)
CC(NC(=O)CCSc1nc(-c2ccco2)cc(C(F)(F)F)n1)c1ccccc1 (stereo not drawn) | 0.94 | 6% (inactive)
CC(=O)c1ccc(NC(=O)Nc2ccc3c(c2)N(C)C(=O)CS3)cc1 | 1.28 | -28.4% (inactive)
CC(C)c1ccc(N(CC(=O)Nc2ccc(S(=O)(=O)N3CCOCC3)cc2)S(C)(=O)=O)cc1 | 1.12 | -12.1% (inactive)
C#CCOCCOCCOCCNc1nc(N2CCN(C(=O)CCCCCCCCCCNC(=O)Cn3cc(CCCCCN)nn3)CC2)nc(N2CCN(C(=O)CCCCCCCCCCNC(=O)[C@H](CO)n3cc(CCCSC)nn3)CC2)n1 | 2.53 | -153% (active)
COc1ccc(S(=O)(=O)NCCc2ccc(F)cc2)cc1 | 0.961 | 3.9% (inactive)
C[C@H](CO)N1C[C@H](C)[C@@H](CN(C)C(=O)Nc2ccccc2)Oc2ccc(NC(=O)Nc3ccccc3)cc2C1=O | 2.23 | -123% (active)
Cc1ccc(NC(=O)N/C=C/c2ccccc2)cc1 | 1.56 | -55.5% (inactive)
CC(O)[C@H](NC(=O)C1(c2ccccc2)CCN(C(=O)OC(C)(C)C)CC1)C(=O)O (stereo partly drawn) | 1.15 | -15.3% (inactive)
CCC1CCCCN1CCCNC(=O)CNC(=O)Cn1ccc2ccccc2c1=O (stereo not drawn) | 0.926 | 7.35% (inactive)
Cn1ncc(C#N)c1/N=C/N1CCOCC1 | 1.05 | -4.75% (inactive)
Cc1cc2cc(CNC(=S)NCc3ccccc3)ccc2n1C | 1.2 | -20% (inactive)
COc1ccc(NC(=O)Nc2ccc3c(c2)C(=O)N([C@@H](C)CO)C[C@@H](C)[C@@H](CN(C)S(=O)(=O)c2cccs2)O3)cc1 | 1.76 | -75.9% (inactive)
OC[C@@H]1[C@@H](c2ccc(Cl)cc2)C(c2cccc(Cl)c2)=NN1c1ccccc1 | 2.2 | -120% (active)
Cc1cccc(NC(=O)NCCc2c[nH]c3ccccc23)c1 | 1.72 | -71.8% (inactive)
COc1ccc(CNC(=O)Nc2cccc(C(F)(F)F)c2)cc1OC | 2.21 | -121% (active)

Compound | activation factor | activity change, negative = activation
CCC(C)c1ccc(NC(=O)C2CC2)cc1 (stereo not drawn) | 1.07 | -7.35% (inactive)
COc1cccc(-n2c(SCC(=O)Nc3nccs3)nnc2-c2ccoc2C)c1 | 0.982 | 1.8% (inactive)
Cc1ccc(-c2nn3c(C)nnc3s2)cc1NC(=O)c1ccc(-c2cccc(Cl)c2)o1 | 0.849 | 15.2% (inactive)
Cc1csc(C(=O)O)c1-n1cccc1 | 0.908 | 9.2% (inactive)
CCc1cc(Cn2nc(-c3ccccc3)cc2C(=O)NCc2cccc(C(F)(F)F)c2)on1 | 2.52 | -152% (active)
Cc1ccc(NC(=O)C2CCN(C(=O)NC3CCCCC3)CC2)cc1Cl | 1.21 | -20.9% (inactive)
Cc1ccc(CNC(=O)Nc2ccc3c(c2)N(C)C(=O)CS3)cc1 | 1.78 | -78% (inactive)
N/C(COc1cccc(Cl)c1)=N\NS(=O)(=O)c1ccccc1 | 0.875 | 12.6% (inactive)
Fc1ccc2[nH]c3c(NCCN4CCOCC4)ncnc3c2c1 | 1.07 | -7.05% (inactive)
CCOc1ccccc1NC(=O)c1cccc(NC(=O)CC(c2ccccc2)c2ccccc2)c1 | 1.39 | -39.4% (inactive)
Cc1ccc(C)c(NS(=O)(=O)c2ccc3[nH]c(=O)oc3c2)c1 | 0.111 | 88.9% (inactive)
CCCCNc1nc2c(c(=O)n(C)c(=O)n2C)n1Cc1cccc(OC)c1 | 1.04 | -4.2% (inactive)
O=C(NCc1ccccc1)NC1CC2CCC(C1)N2Cc1ccco1 (stereo not drawn) | 1.08 | -7.85% (inactive)
COc1ccc(CNC(=O)C[C@H]2C[C@H](C(=O)N3CCOCC3)[C@@]3(CCC4CCCC4)c4[nH]c5cc(CCC(=O)N(C)C)ccc5c4CCN3C2=O)cc1OC | 1.07 | -6.85% (inactive)
Cc1cc(C)cc(NC(=O)C2CCN(S(=O)(=O)c3ccc4c(c3)NC(=O)C(C)S4)CC2)c1 (stereo not drawn) | 1.96 | -96% (active)
Cc1ccc(NC(=O)C2CC(=O)NC(N3CCc4ccccc43)=N2)cc1 (stereo not drawn) | 0.947 | 5.35% (inactive)
Cc1cccc(NC(=O)Nc2ccc3c(c2)CCC3)c1 | 1.41 | -41.4% (inactive)
COc1ccc(Cl)cc1N1C(=O)[C@@H]2C(c3cccc(OC)c3OC)=NO[C@@H]2C1=O | 1 | 0.05% (inactive)
C#CCOCCOCCOCCNc1nc(N2CCN(C(=O)CCCCCCCCCCNC(=O)[C@@H](CCSC)n3cc(CCO)nn3)CC2)nc(N2CCN(C(=O)CCCCCCCCCCNC(=O)[C@H](CCCN=C(N)N)n3cc(C[C@@H](C)CC)nn3)CC2)n1 | 8.61 | -761% (active)
CC[C@H](C)[C@@H](C(=O)NCCCCCCCCCCC(=O)N1CCN(C(=O)OC(C)(C)C)CC1)n1cc(CCCCN=C(NC(=O)OC(C)(C)C)NC(=O)OC(C)(C)C)nn1 | 2.29 | -128% (active)
COc1ccccc1-c1cc(C(F)(F)F)nc(N2CCCC2)n1 | 0.939 | 6.15% (inactive)

Compound | activation factor | activity change, negative = activation
COc1ccc(NC(=O)Nc2ccc3c(c2)C(=O)N([C@H](C)CO)C[C@H](C)[C@@H](CN(C)S(=O)(=O)c2ccc(F)cc2)O3)cc1 | 2.01 | -101% (active)
COc1ccc(OC)c(S(=O)(=O)N2CCC(C(=O)NC(C)c3ccccc3)CC2)c1 (stereo not drawn) | 1.03 | -3.4% (inactive)
CC(C)[C@H]1COCCS(=O)(=O)N1Cc1ccccc1-c1cccc2c1oc1ccccc12 | 0.927 | 7.3% (inactive)
Oc1ccccc1C1=NOC(O)(C(F)F)C1 (stereo not drawn) | 0.928 | 7.2% (inactive)
O=C(Cc1ccc(Cl)cc1)Nc1cccc(S(=O)(=O)N2CCCCC2)c1 | 1.4 | -40.2% (inactive)
CC1(C)CC2CC(C)(CN2C(=O)CN2C(=O)c3ccccc3C2=O)C1 (stereo not drawn) | 1.09 | -8.65% (inactive)
CCOC(=O)C1CCCN(C(=O)Cc2ccc(OC)c(OC)c2)C1 (stereo not drawn) | 1 | -0.35% (inactive)
CCc1ccc(NC(=O)NC(C)c2ccc3c(c2)OCO3)cc1 (stereo not drawn) | 2.66 | -166% (active)
O=C(Nc1cccc(Cl)c1)Nc1ccc2c(c1)OCO2 | 2.46 | -146% (active)
Cc1sc2nc(CN3CCOCC3)nc(NS(=O)(=O)c3ccc4c(c3)OCCO4)c2c1C | 0.956 | 4.4% (inactive)
CCc1cccc(CC)c1NC(=O)CN1C2CCCC1CC(NC(=O)Nc1cccc(OC)c1)C2 (stereo not drawn) | 2.36 | -136% (active)
CCOc1ccc(-n2cc(C(=O)Nc3ccc(Cl)cn3)c3cc(OC)c(OC)cc3c2=O)cc1 | 0.946 | 5.4% (inactive)
COc1cc(C2Nc3cc(Cl)c(S(N)(=O)=O)cc3S(=O)(=O)N2)ccc1OCc1ccccc1 (stereo not drawn) | 0.84 | 16% (inactive)
N#C/C(=C1/CCCCCN1)c1nc2ccccc2[nH]1 | 1.08 | -7.65% (inactive)
Cn1cc(C(=O)c2ccccc2)cc1-c1nc2ccccc2n1C | 1.13 | -13.2% (inactive)
O=C(c1ccco1)N1CCN(C(=O)C2CCN(S(=O)(=O)c3cnc[nH]3)CC2)CC1 | 0.909 | 9.15% (inactive)
NC(=O)CSc1nnc(-c2cccnc2)n1CCc1ccccc1 | 0.957 | 4.35% (inactive)
COc1ccc(C2=NOC(Cn3nc(-c4ccccc4)cc3C(=O)NCc3cccc(C(F)(F)F)c3)C2)cc1 (stereo not drawn) | 1.83 | -83.5% (inactive)
CCCCNC(=S)Nc1ccc(Oc2ccccc2)cc1 | 1.71 | -70.5% (inactive)
COc1ccc(C2/C=C\CN(S(=O)(=O)c3ccc(C)cc3)CC(=O)N2Cc2cccc(F)c2)cc1 (stereo not drawn) | 1.08 | -8% (inactive)
COc1ccc(NC(=O)C(=O)NCCN2CCN(C(=O)C(c3ccccc3)c3ccccc3)CC2)cc1 | 1.05 | -5.05% (inactive)
